# Columns and labels:
# Format in all cases: functional
# Plasmodium falciparum [1] = experiment: GSK_TCMDC: Inhibition of Plasmodium falciparum 3D7 in whole red blood cells, using parasite LDH activity as an index of growth. Test compounds present at 2uM
# Plasmodium falciparum [2] = experiment: GSK_TCMDC: Inhibition of Plasmodium falciparum Dd2 in whole red blood cells, using parasite LDH activity as an index of growth. Test compounds present at 2uM
# HepG2 = experiment: GSK_TCMDC: Percent inhibition of human HepG2 cell line. Test compounds present at 10uM.
Structure (SMILES),Inhibition (Plasmodium falciparum [1]) [%],Inhibition (Plasmodium falciparum [2]) [%],Inhibition (HepG2) [%]
COc1ccc(-c2ccc(NC(=O)c3ccc(C#N)cc3)cc2)cc1CN1CCN(C)CC1.O=C(O)C(F)(F)F,93,49,21
Cl.OCCNc1nc(Nc2cccc(O)c2)nc2ccccc12,96,55,3
Cc1ccc(S(=O)(=O)O)cc1.N=C(NCCc1c[nH]c2ccccc12)NCc1ccccc1Cl,83,45,16
CN(C)c1ccc(-c2csc(C(=O)NC3CCCCN(CCC(C)(C)C)C3)c2)cc1.O=C(O)C(F)(F)F (stereo not drawn),91,68,10
Cn1cnc2nc(NCCc3ccccc3)nc(NCc3cccc4ccccc34)c21,95,98,16
CCn1c(C)c(C)c2cc(C(=O)Nc3ccon3)ccc21,95,93,3
Cc1cc(=NN=Cc2cccc(F)c2)c2cc(F)ccc2[nH]1,100,99,7
CC(C)CCN1CCCN(Cc2cccc(C(=O)Nc3ccc(C(C)(C)C)cc3)c2)CC1.O=C(O)C(F)(F)F,85,1,33
CCc1cn2c3c(cc(C(=O)N[C@@H](Cc4ccccc4)[C@H](O)CN[C@@H](C)CC)cc13)N(C)S(=O)(=O)CC2.O=CO,99,98,2
O=C(NCc1ccccc1F)c1ccc(N2CCC(NCc3cccc(-n4cccn4)c3)CC2)cc1,89,3,9
CCCN(CC)CCOC(=O)c1ccccc1,99,1,2
